About 83,000 compounds went through this panel and 20% of them were active in at least one assay; those are over-represented in the sample as a whole.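 Single-concentration screen, 48 h exposure, 96-well plates. Endpoint: percent growth. Below 10 = active.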 Values without a mark were called inactive. The source made the active and inactive calls.
Tests used:
Assay in all cases: NCI-60 one-dose screen, 48 h (100 = growth as untreated, 0 = no growth, -100 = all killed)
NCI-H23 lung = conditions: 10 µM unless noted
NCI-H226 lung = conditions: 10 µM unless noted
NCI-H322M lung = conditions: 10 µM unless noted
HOP-62 NSCLC = conditions: 10 µM unless noted
NCI-H460 lung = conditions: 10 µM unless noted
HOP-92 NSCLC = conditions: 10 µM unless noted
NCI-H522 lung = conditions: 10 µM unless noted
A549/ATCC NSCLC = conditions: 10 µM unless noted
786-0 renal = conditions: 10 µM unless noted
COLO 205 colon = conditions: 10 µM unless noted
DU-145 prostate = conditions: 10 µM unless noted
K-562 leukemia = conditions: 10 µM unless noted
MALME-3M melanoma = conditions: 10 µM unless noted
MDA-MB-231 breast = conditions: 10 µM unless noted
SF-268 CNS = conditions: 10 µM unless noted
SF-295 CNS = conditions: 10 µM unless noted
SF-539 CNS = conditions: 10 µM unless noted
M14 melanoma = conditions: 10 µM unless noted
RXF 393 renal = conditions: 10 µM unless noted
UACC-257 melanoma = conditions: 10 µM

Compound | growth (NCI-H23 lung) | growth (NCI-H226 lung) | growth (NCI-H322M lung) | growth (HOP-62 NSCLC) | growth (NCI-H460 lung) | growth (HOP-92 NSCLC) | growth (NCI-H522 lung) | growth (A549/ATCC NSCLC) | growth (786-0 renal) | growth (COLO 205 colon) | growth (DU-145 prostate) | growth (K-562 leukemia) | growth (MALME-3M melanoma) | growth (MDA-MB-231 breast) | growth (SF-268 CNS) | growth (SF-295 CNS) | growth (SF-539 CNS) | growth (M14 melanoma) | growth (RXF 393 renal) | growth (UACC-257 melanoma)
CC(C)(C)c1cc(-c2nc3ccc(N4CCN(CCO)CC4)cc3[nH]2)cc(C(C)(C)C)c1O | 96.3% | 99% | 82.3% | 72.6% | 4.48% (active) | 45.2% | 74% | 43.1% | 52% | -57.2% (active) | 70.5% | -24.2% (active) | -26.4% (active) | 39.2% | 68.3% | 98.2% | 55.3% | -40.5% (active) |  | 
CSc1ccccc1C#C/C=C\C#Cc1ccccc1N1CCCCC1=O | 103% | 91.2% | 110% | 88.2% | 93.3% | 63.8% | 99.7% | 48.6% | 106% | 108% | 107% | 143% | 89.2% | 90.8% | 101% | 111% | 93.4% | 104% |  | 
Nc1nc(-c2cc3ccccc3o2)cc(=O)c(=O)[nH]1 | 105% | 95.7% | 95.4% | 96.6% | 98.1% | -2.74% (active) | 91.9% | 110% | 107% | 106% | 108% | 103% | 94.3% | 98.3% | 96.5% | 109% | 89.3% | 106% |  | 
COc1ccc(OC)c(NC(=O)c2cc(S(=O)(=O)N3CCc4ccccc43)ccc2OC)c1 | 86.7% | 92.1% | 109% | 100% | 108% | 74.5% | 78.6% | 78.9% | 89.8% | 87.5% | 84.9% | 103% | 111% | 71.8% | 95.9% | 73.4% | 82.9% | 98.8% |  | 
Cc1cc(C(=O)CSc2nc3ccccc3c(=O)[nH]2)c(C)n1C | 97.7% | 97.8% | 100% | 93.5% | 113% | 73.1% | 98.9% | 43.2% | 91.9% | 109% | 102% | 110% | 87.5% | 90.4% | 110% | 81.9% | 90.2% | 112% |  | 
CCCCCCCCCCCCCCCCCCOc1cccc(CCOP(=O)(O)OCC[N+](C)(C)C)c1 | 96.3% | 95.3% | 105% | 72.2% | 60.7% | 72.9% | 72% | 84.9% | 91.2% | 97.4% | 95.9% | 116% | 101% | 95.5% | 68% | 87.2% | 95.1% | 93.4% |  | 
O=C(O)c1ccc(-n2c(=O)c3ccccc3c3ccccc3c2=O)cc1 | 102% | 99.8% | 108% | 102% | 115% | 110% | 94.9% | 106% | 109% |  | 113% | 103% | 109% | 106% | 99.5% | 92.7% | 97.1% | 117% | 108% | 102%
Cn1c(C(N)=O)cc2c1-c1nc(NC3CCCCC3)ncc1CCC2 | 93.7% | 70.9% | 110% | 90% | 94.3% | 6.02% (active) | 94.9% | 92.2% | 91.2% | 113% | 103% | 101% |  | 78.4% | 84.8% | 91.3% | 80.6% | 109% | 59.5% | 106%
NC(=S)NN=C1CCCCC1 | 89.5% | 87.5% | 99.3% | 91.9% | 97.8% | 92.1% | 70.3% | 84.7% | 106% | 93.2% | 95.1% | 40.1% | 91.6% |  | 93.5% | 92.8% | 99.7% | 81.2% | 109% | 73.3%

— PubChem BioAssay (NCI)
